Hits are enriched below; roughly 11% of the tested compounds scored in any of these assays.
Pf growth 96h = P. falciparum growth inhibition at 96 hours; 6.9% of 320,000 active; Potency, µM (highest dose often 28.7 µM), for inactives: at the top dose activity change, negative = inhibition, usual class: inhibitors; AID 504834; P. falciparum luciferase reporter growth, 96 h; also: % is scaled to controls: 0 for no effect and ±100 for the full control effect
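Delayed-death screen, second-generation endpoint: infected erythrocytes, 2% hematocrit, 0.05% parasitemia final; 96 hours at 37 C, 5% CO2; luciferase detection reagent; luminescence decrease equals reduced growth.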
HCV inh = inhibitors of hepatitis C virus infection; Huh7.5.1 HCVcc-Cre infection, luciferase reporter, 44 h; Potency, µM (series often up to 41.8 µM), without a hit: top-dose activity change, negative = inhibition, most hits filed as inhibitors; 3.4% of 340,000 active; AID 651820; also: % is scaled to controls: 0 for no effect and ±100 for the full control effect
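Seed cells (1,000/well) for 4 h; treat with compound and infect with HCVcc-Cre, moi about 0.5. Incubate 44 h, then detect luciferase activity.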
Pf growth 48h = inhibits P. falciparum growth in the first generation, 48 h; 5.9% of 310,000 active; AID 504832; Potency, µM (series often up to 28.7 µM), for the others: at the top dose activity change, negative = inhibition, actives largely listed as inhibitors; P. falciparum luciferase growth in erythrocytes, 48 h; also: % is scaled to controls: 0 for no effect and ±100 for the full control effect
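First compound was added to culture medium, then infected red cells at 0.1% parasitemia and 2% hematocrit (final). After incubation at 37 C under 5% CO2, luciferase detection reagent was dispensed and light output recorded.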
VACV Venus inh = inhibitors of vaccinia virus (Venus reporter) | Vaccinia virus Venus reporter expression, fluorescence | Potency, µM (highest dose often 36.5 µM), for inactives: top-dose activity change, negative = inhibition, most hits filed as inhibitors | 0.46% of 330,000 active; calls by dose curve; tested in A549 cells; also: % is scaled to controls: 0 for no effect and ±100 for the full control effect; nearly all actives have a fitted effect of over 30% in size
NS1 function inh = blocks influenza NS1 protein function; Potency, µM (highest dose often 46.1 µM), for inactives: at the top dose activity, positive = more growth; AID 2326; 0.4% of 270,000 active; calls by dose curve; also: actives are rising curves; nearly all actives have a fitted effect of over 50% in size
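In this qHTS, NS1 from influenza A is expressed in budding yeast, where it slows growth. Cells are switched from glucose to 2% galactose medium (pH 6.0, -URA), treated with compound, and growth recovery is read at OD600.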
VACV mCherry inh = inhibitors of vaccinia virus infection (mCherry reporter signal); 0.63% of 310,000 active; Potency, µM (top dose mostly 36.5 µM), for the others: at the highest dose activity change, negative = inhibition, actives largely listed as inhibitors; AID 720579; Vaccinia virus mCherry reporter infection, fluorescence; calls by dose curve; tested in A549 cells; also: % is scaled to controls: 0 for no effect and ±100 for the full control effect; nearly all actives have a fitted effect of over 35% in size
Active calls of the source: *; i = inactive; ? = inconclusive; / = no result shown; [ ] = remark or other dose. Unless noted, calls follow the shape of the dose curve; as a rule, active = well fitted inhibition curve with a large enough effect; inconclusive = small, poorly fitted or top-dose-only effect, or another doubt; inactive = no such curve, though single readings can be large or run the other way. Potency is read from the fitted curve at half-maximal effect.

SMILES	Pf growth 96h	HCV inh	Pf growth 48h	VACV Venus inh	NS1 function inh	VACV mCherry inh
CC(C)C(C(=O)Nc1nccs1)c1ccccc1 (stereo not given)	?	-10%	?	-11%	-4%	/
Cc1ccccc1CCN1CCCC(CN(C)CC(C)(C)C)C1 (stereo not given)	-18%	8%	-28%	/	14%	/
COC(=O)c1ccc(C23CC4(C2)[C@H](CN(Cc2ccc(C(F)(F)F)cc2)[C@@H]4c2ccccc2)C3c2ccccc2)cc1 (stereo not given in full)	?	28%[8.37 µM]	?	-2%	10%	-4%
COc1ccc(CNC(=O)CN(C(=O)CCC(=O)Nc2nccs2)c2ccc(C)cc2)cc1	7.4µM*	-16%	?	-10%	13%	i
COc1cc2c(cc1NC(=O)CSc1nnc(COc3ccc(Cl)cc3)n1C)oc1ccccc12	2%	6.3µM*	?	/	13%	/
O=C(N/N=C/c1c[nH]c2ccccc12)c1ccn(Cc2ccc(Cl)cc2)n1	?	-9%	-13%	-25%	-5%	/
O=C(Nc1ccccc1C(F)(F)F)c1cc(S(=O)(=O)N2CCOCC2)ccc1F	0.93µM*	21%	10%	-10%	-3%	-14%
O=C(Nc1nc(-c2ccccn2)cs1)c1cc(S(=O)(=O)N2CCOCC2)ccc1F	10µM*	?	10µM*	/	/	/
CCOc1ccc(N2C(=O)c3cccnc3C2Nc2ccc(C)cc2)cc1 (stereo not given)	1.7µM*	-22%	9.3µM*	-14%	4%	-23%
COc1ccc(CCn2c(-c3cc([N+](=O)[O-])cc([N+](=O)[O-])c3)nc3nc4ccccc4nc32)cc1	0.74µM*	-3%	?	-9%	24%	-2%
Cc1ccc(-c2ccccc2)n1-c1ccc(C(=O)O)cc1	5%	3%	21%	/	-49%	/
CC(C)(C)Nc1nc(NC(C)(C)C)nc(-n2ccnc2)n1	?	?	1.3µM*	-26%	-14%	-26%
Cc1cccc(C)c1NC(=S)Nc1ccc(F)cc1	11%	5%	29%	0%	-2%	3%
Cc1cccc(-c2nc(C)c(CCNC(=O)c3cccs3)s2)c1	/	/	/	-2%	/	7%
CCc1ccc2oc(-c3ccc(OC)cc3)cc(=Nc3c(C)n(C)n(-c4ccccc4)c3=O)c2c1	?	10µM*	-47%	/	/	/
CCOC(=O)C1CCCN(c2c(NCCc3ccc(C)cc3)c(=O)c2=O)C1 (stereo not given)	-25%	14%	?	-3%	-3%	i
CN1CCCCC1=NCCCn1cnc2c1c(=O)n(C)c(=O)n2C	36%	12%	8%	/	-7%	/
O=S(=O)(c1ccc2c(c1)N(Cc1ccc(Cl)cc1)C1CCCN21)N1CCOCC1 (stereo not given)	8.3µM*	-6%	?	-16%	-11%	/
CCCCC[n+]1ccn(-c2nc3ccccc3nc2[N-]S(=O)(=O)c2ccccc2)c1	-19%	-14%	-49%	-20%	-1%	-7%
Cc1nc2sccn2c(=O)c1S(=O)(=O)N1CCN(c2ccc(F)cc2)CC1	?	-6%	7%	-9%	9%	18%
O=C1Nc2ccccc2C12Nc1ccccc1-c1nc3ccccc3n12 (stereo not given)	/	?	0.74µM*	0%	-24%	/
COc1cccc(COc2nc3c(c(=O)n(C)c(=O)n3C)n2C)c1	4.1µM*	?	23%	-9%	1%	-26%
COc1ccc(C2c3[nH]c4ccccc4c3CCN2C(=O)Cc2nonc2C)c(F)c1 (stereo not given)	?	?	10µM*	/	-11%	/
CCCCn1c(N)c(N(CC)C(=O)Cc2ccc(S(=O)(=O)N3CCOCC3)s2)c(=O)[nH]c1=O	11%	31%	1%	-16%	/	i
O=C(N/N=C\c1cn[nH]c1-c1ccccc1)c1cccs1	26%	-6%	25%	-12%	-10%	-29%
SMILES	Pf growth 96h	HCV inh	Pf growth 48h	VACV Venus inh	NS1 function inh	VACV mCherry inh
CC[C@@H](CCC=C(C)C)C(=O)N(Cc1ccccc1)c1ccccc1	?	?	8.3µM*	-5%	/	-25%
Cc1ccc(S(=O)(=O)N2CCCCC2)cc1NC(=O)Cn1cc(C(F)(F)F)ccc1=O	-15%	?	-28%	/	/	/
C=CC[n+]1c(-c2ccc(C)cc2)csc1Nc1c(C)n(C)n(-c2ccccc2)c1=O	-18%	-27%	0%	-12%	/	-27%
Oc1cc2c(cc1CN1CCN(c3ccccc3)CC1)CCC2	2.6µM*	?	1.7µM*	/	-4%	/
COc1cc(/C=N/NC(=S)NC2CC3CCC2C3)ccc1O (stereo not given)	?	?	0%	/	14%	/
COc1ccc(C(=O)N/N=C/c2cc(Br)ccc2O)cc1OC	?	11µM*	?	-19%	-4%	18µM*
COc1ccc(-c2cc(C)no2)cc1S(=O)(=O)N1CCN(c2ccccn2)CC1	-9%	13µM*	-19%	-19%	-45%	-4%
CCCCOc1ccc(Cc2c(Cl)nc(SC)nc2N2CCOCC2)cc1	45%	-26%	13µM*	-14%	0%	i
CCN(CCCNS(=O)(=O)c1cc(-c2cc(C)no2)ccc1C)Cc1ccccc1	-16%	13µM*	?	/	6%	/
CCOc1ccc(C(=O)NCC2CCN(CC3CCCCC3)CC2)cc1	5.9µM*	-8%	42%	-14%	9%	-15%
CC(O)/C=C/C1OC(=O)CC1Nc1ccc(C=O)cc1 (stereo not given)	7.4µM*	16%	42%	0%	3%	-5%
CC(C)c1ccc(NC(c2nnc(-c3ccccc3)o2)c2ccc(F)cc2Cl)cc1 (stereo not given)	/	/	/	-14%	/	-9%
Oc1ccc(C23CC4CC(CC(C4)C2)C3)cc1O	7.4µM*	?	5.2µM*	?	-63%	-22%
O=C(NCc1ccccc1)c1c(Cl)nc(Cl)c(Cl)c1Cl	30%	13µM*	8%	?	0%	-9%
CN1CCN(c2ccccc2NC(=O)C(Cc2ccccc2)n2cccc2)CC1 (stereo not given)	?	7%	10µM*	-9%	-1%	-16%
O=[N+]([O-])c1cccc(N=NN(CCO)c2cccc([N+](=O)[O-])c2)c1	/	1.1µM*	-13%	-4%	-5%	0%
CSCCn1c(C(C)(C)C)cc(C(=O)O)c1C	8.3µM*	-5%	-5%	-14%	-1%	-13%
Cc1cccc(-c2nc(SCCCOc3cc(C)c(Cl)c(C)c3)n3[nH]c(=O)cc3n2)c1	/	/	/	0%	/	2%
Cc1ccccc1NC(=O)C1CCN(c2cc(-c3ccccc3)nc3ncnn23)CC1	-19%	32%	7.4µM*	?	-2%	/
COc1ccc(NC(=O)CCNC(C)=O)cc1NS(=O)(=O)c1ccc(F)cc1	/	-1%	-3%	/	-11%	/
O=C(NNc1cc(N2CCOCC2)nc(N2CCOCC2)n1)c1ccc(Cl)c(Cl)c1	-15%	?	-4%	-12%	16%	?
